Assay results taken from PubChem BioAssay (Tox21).
Records with an inconclusive call do not appear. Activity calls are given as the source filed them. Calls follow the shape of the dose curve; as a rule, active = well fitted curve in the direction sought with a large enough effect in the repeat runs; inconclusive = weak or mixed curves; inactive = no such curve, though single readings can be large; an effect the other way counts as inactive or inconclusive.

Experiments:
[1] = qHTS RealTime-Glo MT Cell Viability Assay in HEK293 cells - 32 hour (AID 1224868); also: top concentration of the series differs between compounds; nearly all actives have a fitted effect of over 50% in size
Summary of the method: (§1)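 HEK293 cells seeded with NanoLuc/prosubstrate reagent, rested 5 h at 37 C, then dosed and kept at 37 C up to 40 h. Nonlytic real-time luminescence from viable cells read at 0, 8, 16, 24, 32 and 40 h.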

[2] = A CellTox Green Cytotoxicity Assay to monitor cytotoxicity in HEK293 cells - 0 hour (AID 1224869); also: nearly all actives have a fitted effect of over 50% in size
Summary of the method: (§2)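 Tox21 screen in HEK293: membrane-impermeant cyanine dye fluoresces on binding dead-cell DNA; compound pinned 5 h post-seeding, plates held at 37 C, signal read repeatedly through 40 h.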

[3] = qHTS RealTime-Glo MT Cell Viability Assay in HepG2 cells - 40 hour (AID 1224870); also: nearly all actives have a fitted effect of over 50% in size
Summary of the method: (§3)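 Real-time viability: cells seeded at 600 per well together with NanoLuc and cell-permeant prosubstrate, compounds added after 5 h incubation. Luminescence tracked at 0, 8, 16, 24, 32 and 40 h of exposure.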

[4] = A CellTox Green Cytotoxicity Assay to monitor cytotoxicity in HEK293 cells - 40 hour (AID 1224871); also: nearly all actives have a fitted effect of over 45% in size
Summary of the method: as §2

[5] = qHTS RealTime-Glo MT Cell Viability Assay in HEK293 cells - 16 hour (AID 1224872); also: top concentration of the series differs between compounds; nearly all actives have a fitted effect of over 50% in size
Summary of the method: as §1

[6] = qHTS RealTime-Glo MT Cell Viability Assay in HepG2 cells - 8 hour (AID 1224873); also: nearly all actives have a fitted effect of over 55% in size
Summary of the method: as §3

[7] = qHTS RealTime-Glo MT Cell Viability Assay in HEK293 cells - 40 hour (AID 1224874); conditions: RealTime-Glo luminescence, hits give low values; also: nearly all actives have a fitted effect of over 50% in size
Summary of the method: (§4)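 HEK293 + NanoLuc + prosubstrate, 600 cells/well; 5 h, 37 C/5% CO2; compound 23 nL in DMSO by pintool; 37 C; luminescence read at 0, 8, 16, 24, 32 and 40 h time points.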

[8] = A CellTox Green Cytotoxicity Assay to monitor cytotoxicity in HEK293 cells - 24 hour (AID 1224875); also: series mostly up to about 77 µM; nearly all actives have a fitted effect of over 45% in size
Summary of the method: as §2

[9] = A CellTox Green Cytotoxicity Assay to monitor cytotoxicity in HepG2 cells - 16 hour (AID 1224876); also: nearly all actives have a fitted effect of over 45% in size
Summary of the method: (§5)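 Measurements at 0, 8, 16, 24, 32 and 40 h of treatment captured CellTox Green fluorescence in HepG2 cells that had been co-plated with reagent and preincubated 5 h at 37 C/5% CO2.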

[10] = qHTS RealTime-Glo MT Cell Viability Assay in HepG2 cells - 32 hour (AID 1224877); also: nearly all actives have a fitted effect of over 55% in size
Summary of the method: (§6)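 HepG2 cells (600/well) were dispensed with RealTime-Glo reagents, incubated 5 h at 37 °C, then treated with compounds in DMSO for up to 40 h. Nonlytic NanoLuc luminescence reflecting viable cells was read at each stated time point.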

[11] = A CellTox Green Cytotoxicity Assay to monitor cytotoxicity in HepG2 cells - 24 hour (AID 1224878); also: nearly all actives have a fitted effect of over 45% in size
Summary of the method: as §5

[12] = A CellTox Green Cytotoxicity Assay to monitor cytotoxicity in HepG2 cells - 40 hour (AID 1224879); also: nearly all actives have a fitted effect of over 40% in size
Summary of the method: as §5

[13] = qHTS RealTime-Glo MT Cell Viability Assay in HEK293 cells - 0 hour (AID 1224880)
Summary of the method: as §4

[14] = A CellTox Green Cytotoxicity Assay to monitor cytotoxicity in HepG2 cells - 32 hour (AID 1224883); also: nearly all actives have a fitted effect of over 50% in size
Summary of the method: as §5

[15] = A CellTox Green Cytotoxicity Assay to monitor cytotoxicity in HEK293 cells - 8 hour (AID 1224884); also: nearly all actives have a fitted effect of over 35% in size
Summary of the method: as §2

[16] = qHTS RealTime-Glo MT Cell Viability Assay in HepG2 cells - 16 hour (AID 1224885); also: nearly all actives have a fitted effect of over 50% in size
Summary of the method: as §6

[17] = qHTS RealTime-Glo MT Cell Viability Assay in HEK293 cells - 24 hour (AID 1224886)
Summary of the method: as §1

[18] = qHTS RealTime-Glo MT Cell Viability Assay in HEK293 cells - 8 hour (AID 1224887)
Summary of the method: as §4

[19] = A CellTox Green Cytotoxicity Assay to monitor cytotoxicity in HepG2 cells - 0 hour (AID 1224882); also: nearly all actives have a fitted effect of over 35% in size
Summary of the method: as §5

[20] = A CellTox Green Cytotoxicity Assay to monitor cytotoxicity in HEK293 cells - 32 hour (AID 1224881); also: nearly all actives have a fitted effect of over 40% in size
Summary of the method: as §2
% is scaled to controls: 0 for no effect and ±100 for the full control effect.

CCOC(=O)CC
inactive: outcome [1] | outcome [2] | outcome [3] | Potency [4] | outcome [5] | outcome [6] | max response [7] 19% | Potency [8] | Potency [9] | outcome [10] | Potency [11] | Potency [12] | Potency [13] | Potency [14] | Potency [15] | outcome [16] | outcome [17] | outcome [18]

C=CCCCCCCCCOC(C)=O
inactive: outcome [1] | outcome [2] | outcome [3] | Potency [4] | outcome [5] | outcome [6] | max response [7] 0.238% | Potency [8] | Potency [9] | outcome [10] | Potency [11] | Potency [12] | Potency [13] | Potency [19] | Potency [14] | Potency [15] | outcome [16] | outcome [17] | outcome [18]

NNC(=O)OCc1ccccc1
inactive: outcome [1] | outcome [2] | outcome [3] | Potency [4] | outcome [5] | outcome [6] | max response [7] -4.79% | Potency [8] | Potency [9] | outcome [10] | Potency [11] | Potency [12] | Potency [20] | Potency [19] | Potency [14] | Potency [15] | outcome [16] | outcome [17] | outcome [18]

CCOC(=O)CC(C(C)=O)C(C)=O
inactive: outcome [1] | outcome [2] | outcome [3] | Potency [4] | outcome [5] | outcome [6] | Potency [8] | Potency [9] | outcome [10] | Potency [11] | Potency [12] | Potency [13] | Potency [20] | Potency [19] | Potency [14] | Potency [15] | outcome [16] | outcome [17] | outcome [18]

CN(C)c1cc(NC(=O)CNC(C)(C)C)c(O)c2c1C[C@H]1C[C@H]3[C@H](N(C)C)C(=O)C(C(N)=O)=C(O)[C@@]3(O)C(=O)C1=C2O
inactive: outcome [1] | outcome [2] | outcome [3] | Potency [4] | outcome [5] | outcome [6] | max response [7] 2.22% | Potency [8] | Potency [9] | outcome [10] | Potency [11] | Potency [13] | Potency [20] | Potency [19] | Potency [14] | Potency [15] | outcome [16] | outcome [17] | outcome [18]

COC(=O)/C=C(\C)CCC=C(C)C
inactive: outcome [1] | outcome [2] | outcome [3] | Potency [4] | outcome [5] | outcome [6] | max response [7] 9.52% | Potency [8] | outcome [10] | Potency [11] | Potency [12] | Potency [13] | Potency [14] | Potency [15] | outcome [16] | outcome [17] | outcome [18]

CCc1ccc(CC)cc1
inactive: outcome [1] | outcome [2] | outcome [3] | Potency [4] | outcome [5] | outcome [6] | max response [7] 4.78% | Potency [8] | outcome [10] | Potency [11] | Potency [12] | Potency [13] | Potency [20] | Potency [19] | Potency [14] | Potency [15] | outcome [16] | outcome [17] | outcome [18]

CC(=O)/C=C/C=C1/C2CCC(C2)C1(C)C (stereo unspecified)
inactive: outcome [1] | outcome [2] | outcome [3] | Potency [4] | outcome [5] | outcome [6] | Potency [8] | Potency [9] | outcome [10] | Potency [11] | Potency [12] | Potency [13] | Potency [20] | Potency [19] | Potency [14] | Potency [15] | outcome [16] | outcome [17] | outcome [18]

CC[C@@]1(c2ccccc2)NC(=O)N(C)C1=O
inactive: outcome [1] | outcome [2] | outcome [3] | Potency [4] | outcome [5] | outcome [6] | max response [7] 14.4% | Potency [8] | Potency [9] | outcome [10] | Potency [11] | Potency [13] | Potency [20] | Potency [19] | Potency [14] | Potency [15] | outcome [16] | outcome [17] | outcome [18]

CCN(CC)CC
inactive: outcome [1] | outcome [2] | outcome [3] | Potency [4] | outcome [5] | outcome [6] | max response [7] -12.9% | Potency [8] | Potency [9] | outcome [10] | Potency [11] | Potency [13] | Potency [20] | Potency [14] | Potency [15] | outcome [16] | outcome [18]

CCCC[O][Al]([O]CCCC)[O]CCCC
inactive: outcome [1] | outcome [2] | outcome [3] | Potency [4] | outcome [5] | outcome [6] | max response [7] 2.78% | Potency [8] | outcome [10] | Potency [11] | Potency [12] | Potency [13] | Potency [20] | Potency [19] | Potency [14] | Potency [15] | outcome [16] | outcome [17] | outcome [18]

O=C(O)CCC(=O)Nc1ccc(S(=O)(=O)Nc2nccs2)cc1
inactive: outcome [1] | outcome [2] | outcome [3] | Potency [4] | outcome [5] | outcome [6] | max response [7] 2.99% | Potency [8] | outcome [10] | Potency [13] | Potency [20] | Potency [19] | Potency [15] | outcome [16] | outcome [18]

Cc1cc(C)c(C)c(C)c1
inactive: outcome [1] | outcome [2] | outcome [3] | Potency [4] | outcome [5] | outcome [6] | max response [7] -10% | Potency [8] | Potency [9] | outcome [10] | Potency [11] | Potency [13] | Potency [20] | Potency [19] | Potency [14] | Potency [15] | outcome [16] | outcome [17] | outcome [18]

C=CC(=O)OCCOCCOCC
inactive: outcome [1] | outcome [2] | outcome [3] | Potency [4] | outcome [5] | outcome [6] | max response [7] 21.6% | Potency [8] | Potency [9] | outcome [10] | Potency [11] | Potency [13] | Potency [20] | Potency [19] | Potency [14] | Potency [15] | outcome [16] | outcome [17] | outcome [18]

CCC(C)(C)C
inactive: outcome [1] | outcome [2] | outcome [3] | Potency [4] | outcome [5] | outcome [6] | max response [7] 2.63% | Potency [8] | Potency [9] | outcome [10] | Potency [11] | Potency [12] | Potency [13] | Potency [19] | Potency [14] | Potency [15] | outcome [16] | outcome [17] | outcome [18]
